Screening data from PubChem BioAssay.
Rows were chosen to be rich in hits. Some 3.3% of all compounds tested hit in one or more screens of this group.
LDHA inh: qHTS assay for inhibitors of human lactate dehydrogenase | purified LDHA, NADH/diaphorase-resazurin fluorescence; hits give low values | 480,000 tested, 0.15% active | AID 1347041, 2019 | L-lactate dehydrogenase A chain (Homo sapiens), P00338 | activity change, % (values are at about 110 or 230 µM); in the data active means activity change below about -30%; inconclusive means mostly about -25% to -30%;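 further: plate controls were DMSO wells for no effect and wells without enzyme for full effect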
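Enzyme activity of human lactate dehydrogenase 5 (2 nM; 0.06 mM NADH, 0.2 mM pyruvate, 5 min, RT) is measured via a resazurin/diaphorase fluorescence readout of residual NADH.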
D3 antag: qHTS of D3 Dopamine Receptor Antagonist: qHTS; D(3) dopamine receptor (Homo sapiens), P35462; D3R cells, DiscoveRx beta-arrestin luminescence, antagonist mode; hits give low values; max response, negative = inhibition, %; 360,000 tested, 2.5% active; AID 652054, 2013; in the data active means max response below about -50%; inconclusive means no clear call, values can overlap the other calls; further: on the % scale 0 is the no-effect control and ±100 the full control effect
Target sequence (P35462 whole entry, looked up): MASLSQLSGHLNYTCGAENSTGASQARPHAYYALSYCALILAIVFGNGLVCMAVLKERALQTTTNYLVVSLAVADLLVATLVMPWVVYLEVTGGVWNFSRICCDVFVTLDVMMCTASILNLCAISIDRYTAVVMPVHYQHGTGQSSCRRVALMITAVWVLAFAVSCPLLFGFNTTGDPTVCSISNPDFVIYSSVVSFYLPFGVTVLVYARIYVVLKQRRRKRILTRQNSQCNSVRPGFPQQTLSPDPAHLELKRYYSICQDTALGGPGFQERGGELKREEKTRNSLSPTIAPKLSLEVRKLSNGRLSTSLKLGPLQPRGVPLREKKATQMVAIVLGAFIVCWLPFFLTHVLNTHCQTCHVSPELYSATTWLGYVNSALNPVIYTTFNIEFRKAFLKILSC
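Cells expressing the human receptor were seeded at 1500 cells/well, incubated overnight at 37 degrees C in 5% CO2, then exposed to library compounds with dopamine controls for 90 minutes at 37 degrees C before luminescent detection.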
D3 ag: qHTS of D3 Dopamine Receptor Agonist: qHTS; D3R DiscoveRx beta-arrestin cells, luminescence, 90 min; max activation, %; 410,000 tested, 0.58% active; AID 652048, 2013; in the data active means max activation above about 30%; further: 0% is about no effect
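Agonist mode: compounds and dopamine controls were applied to plated cells for 90 min at 37 degrees C after an overnight attachment at 1500 cells/well. Luminescent read-out followed 30 - 60 minutes at room temperature with DiscoveRx detection reagent.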
PI5P4K alpha inh: qHTS for Inhibitors of phosphatidylinositol 5-phosphate 4-kinase (PI5P4K); PI5P4Kalpha enzyme, ADP-Glo luminescence, 60 min; hits give low values; max response, %; 330,000 tested, 1.2% active; active means max response of -50% or lower; inconclusive means between -30% and -50%; inactive means -30% or higher; further: value at the top dose of about 77 µM; on the % scale 0 is the no-effect control and ±100 the full control effect
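Reactions run in 0.038 M HEPES pH 7.4, 0.28 mM EGTA, 0.1% CHAPS and 5% DMSO, with PI5P4Kalpha, substrate, compound and 5 microM ATP final, one hour at room temperature. Readout is ADP-Glo luminescence.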
PI4K2A block: qHTS for small molecular inhibitors of PI4K2A; 420,000 tested, 0.13% active; purified PI4K2A, ADP-Glo luminescence, 1 h; hits give low values; Phosphatidylinositol 4-kinase type 2-alpha (Homo sapiens), Q9BTU6; activity change, negative = inhibition, % at 76.9 µM; in the data active means activity change below about -50%; inconclusive means mostly about -30% to -49%;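 further: -100% = wells without enzyme as full effect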
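PI4K2A activity was measured by ADP-Glo luminescence: enzyme (4 ug/mL stock) and phosphatidylinositol (1.2 mM stock) in Tris pH 7.5/MgCl2/EGTA/Triton X-100 buffer were reacted with ATP (300 microM stock) for one hour at ambient temperature.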
* hit, by the source's call; ? = inconclusive; . = no result shown.

SMILES	LDHA inh	D3 antag	D3 ag	PI5P4K alpha inh	PI4K2A block
COc1ccc(CC(=O)NC(c2cccs2)C(C)C)cc1 (stereo not given)	-14	.	.	.	.
O=[N+]([O-])c1ccc(Nc2nc(NCCO)nc(N3CCCC3)n2)cc1	-4	-10	9	-3	-4
CCN1C(=O)C2(C(=C(O)c3ccc4c(c3)OCCO4)C(=O)C(=O)N2CCOC)c2ccccc21 (stereo not given)	5	.	.	.	.
CC12CCC3c4ccc(O)c([N+](=O)[O-])c4CCC3C1CCC2=O (stereo not given)	-4	9	0	-59*	-1
O=C(Cn1cnnn1)OCC(=O)c1ccc(Cl)s1	0	9	2	-66*	-2
CCOc1cc(CN2CCN(c3cccc(C(F)(F)F)c3)CC2)ccc1O	-4	-86*	-15	.	15
CC1=NN(c2nc(-c3ccc(C)cc3)cs2)C(=O)C1N=Nc1ccccc1O (stereo not given)	-4	-64*	-13	-30	3
COc1ccc(C(=O)COC(=O)/C=C/c2ccc3c(c2)OCO3)cc1	-5	.	.	.	.
CCCCCCCCSc1nnc2[nH]c(=O)cc(N)n12	2	11	-6	-50*	3
COc1ccc(N=Nc2nc(-c3ccccc3)c(-c3ccccc3)[nH]2)cc1	2	?	-33	2	6
O=c1[nH]c(/C=C\c2ccccc2F)nc(O)c1[N+](=O)[O-]	-10	-9	2	-72*	-20
COc1ccc(C)cc1Nc1n[n+](-c2ccccc2)c(-c2c(Cl)cccc2Cl)s1	2	-87*	-52	?	-1
COc1cc(Cl)c(CN2CCCC(CO)(Cc3cccc(Cl)c3)C2)cc1OC (stereo not given)	2	32	2	13	3
Cc1nc2ccc(C(=O)OC(C)C(=O)c3c(C)[nH]c4ccccc34)cc2nc1C (stereo not given)	2	.	.	.	.
Oc1ccc(C[C@H]2CN([C@@H](Cc3ccccc3)CN3CCCC3CN3C(=S)NC[C@@H]3Cc3ccccc3)C(=S)N2CCc2ccccc2)cc1 (stereo not given in full)	-4	5	0	1	6
Cc1ccc(NC(=O)CCNC(=O)C2CCCC2)cc1	2	.	.	.	.
CCCn1c(N2CCN(CC(=O)NCc3cccs3)CC2)nc2ccccc21	0	-67*	-3	-1	-4
O=C(NCc1ccccc1)OCCN1CCN(Cc2ccccc2)CCC1=O	1	-68*	-10	1	-3
c1ccc(Nc2nc(N3CCNCC3)nc(N3CCOCC3)n2)cc1	-4	-79*	-1	7	5
O=C(CCc1nc2ccccc2c(=O)[nH]1)Nc1ccc(F)cc1	-12	-54*	-3	-8	3
C/C(=N/NC(N)=S)c1cc2ccc(O)cc2oc1=O	2	38	8	?	0
CCCc1cc(=O)[nH]c(SCc2nc3ccccc3s2)n1	0	39	43*	.	-7
COCc1nn2c(=O)c(NC(=O)c3ccccc3Cl)cnc2s1	-11	.	.	.	.
CN(C)CCCCOc1cccc(Br)c1	-20	-4	-7	8	-4
CSCCC(NS(=O)(=O)c1ccc2c(c1)oc(=O)n2C)C(=O)Nc1ccc(C)c(C)c1 (stereo not given)	-1	.	.	.	.
Cc1ccc(F)cc1NC(=O)Cn1cnc2c1c(=O)n(C)c(=O)n2C	13	.	.	.	.
O=C(CSc1nnc(-c2ccco2)o1)NC(=O)C1COc2ccccc2O1 (stereo not given)	0	-55*	3	0	7
O=C(/C=C/c1ccccc1)NC(=S)NNC(=O)Cc1cccs1	-2	-72*	-5	-25	0
Cc1sc2ccccc2[n+]1CCC(C)S(=O)(=O)[O-] (stereo not given)	-6	-67*	-17	4	-18
COC(=O)c1ccc(NS(=O)(=O)c2cc(-c3cc(C)no3)ccc2OC)cc1	-3	-52*	1	3	1
